Source: PubChem BioAssay (NCATS)
Records with an inconclusive call do not appear. Active and inactive are the calls of the source. Calls follow the shape of the dose curve; as a rule, active = well fitted inhibition curve with a large enough effect; inconclusive = small, poorly fitted or top-dose-only effect; inactive = flat fitted curve, though single readings scatter.

What was measured:
CRL-7250 = normal cell line; experiment: Cytotoxic Profiling of Annotated Libraries Using Quantitative High-Throughput Screening (AID 1296008); conditions: Five cell lines viability, CellTiter-Glo ATP luminescence, 48-72 h; max response: active compounds read low; as to max response: % is scaled to controls: 0 for no effect and ±100 for the full control effect
Procedure, shortened: (§1)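 Cells exposed to compounds for 48 or 72 hr at 37 degrees Celsius. Viability read as ATP-coupled luminescence with CellTiter-Glo after 10 min at room temperature.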

HEK293 = experiment: as above; conditions: Five cell lines viability, CellTiter-Glo ATP luminescence, 48-72 h; max response: active compounds read low
Procedure, shortened: as §1

HaCat [1] = experiment: as above; conditions: Five cell lines viability, CellTiter-Glo ATP luminescence, 48-72 h; max response: active compounds read low
Procedure, shortened: as §1

KB-3-1 = experiment: as above; conditions: Five cell lines viability, CellTiter-Glo ATP luminescence, 48-72 h; max response: active compounds read low
Procedure, shortened: as §1

NIH3T3 = experiment: as above; conditions: Five cell lines viability, CellTiter-Glo ATP luminescence, 48-72 h; max response: active compounds read low
Procedure, shortened: as §1

HACAT [2] = experiment: qHTS assay to identify novel small-molecules to repurpose for Merkel cell carcinoma treatment (AID 1296009); conditions: MCC and control cell lines, CellTiter-Glo viability, 72 h; at 44.8 µM (top of the series) unless noted
Procedure, shortened: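 CellTiter-Glo luminescence after 72 hr compound exposure at 37 degree celsius gave cell viability. Libraries NPC and MIPE were run as 8- and 11-point dose responses; RLUs normalized to DMSO (negative) and no-cell (cytotoxicity) controls.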

Measured: max response
Also: nearly all actives have a fitted effect of over 60% in size.

COc1ccc(NC(=O)c2ccc(-c3ccc(C(N)=O)cc3C)cc2)cc1N1CCN(C)CC1
inactive: CRL-7250 -5.67% | HEK293 -78.4% | HaCat [1] | KB-3-1 1.64% | NIH3T3 4.28% | HACAT [2]

C=C(COC(=O)C(C)C)C1Oc2cc(C(C)=O)ccc2C1OC(=O)C(C)C (stereo not given)
inactive: CRL-7250 -10.7% | HEK293 1.24% | HaCat [1] | KB-3-1 4.68% | NIH3T3 0.455% | HACAT [2]

Cc1cc(C)c2nc(-c3ccccn3)cc(C(=O)Nc3ccc(S(=O)(=O)Nc4onc(C)c4C)cc3)c2c1
inactive: CRL-7250 -3.09% | HEK293 -20.7% | HaCat [1] | KB-3-1 1.46% | NIH3T3 1.48% | HACAT [2]

On1ncc(C2CCNCC2)c1-c1cccc(-c2ccccc2)c1
inactive: CRL-7250 | HEK293 -1.77% | HaCat [1] | KB-3-1 8.99% | NIH3T3 1.04% | HACAT [2]

C=CCc1cc(OC)c(OC(C)C(O)c2ccc(O)c(OC)c2)c(OC)c1 (stereo not given)
inactive: CRL-7250 -6.23% | HEK293 0.874% | HaCat [1] | KB-3-1 -7.75% | NIH3T3 -6.43% | HACAT [2]

COC(=O)[C@@H](NC(=O)[C@H](CC(C)C)NC(=O)N(Cc1ccccc1)C[C@@H](O)[C@H](Cc1ccccc1)NC(=O)OC(C)(C)C)C(C)C
inactive: CRL-7250 | HEK293 0.117% | HaCat [1] | KB-3-1 -5.6% | NIH3T3 -6.39% | HACAT [2] inactive [at 9.27 µM]

C/C=C1/[C@H](O[C@@H]2O[C@H](CO)[C@@H](O)[C@H](O)[C@H]2O)OC=C2C(=O)O[C@@H]3C[C@@H](C(C)CO)[C@H](COC(=O)C[C@H]21)[C@H]3C (stereo not given in full)
inactive: CRL-7250 3.26% | HEK293 -21.8% | HaCat [1] | KB-3-1 | NIH3T3 1.25% | HACAT [2] inactive [at 17.4 µM]

CC1CC2(O)OC(=O)C3=C2C(CCC3)[C@@]12C[C@@H](c1ccoc1)OC2=O (stereo not given in full)
inactive: CRL-7250 0.272% | HEK293 -0.207% | HaCat [1] | KB-3-1 | NIH3T3 0.0082% | HACAT [2]

COc1c(C)c(OCC=C(C)C)cc2c1COC2=O
inactive: CRL-7250 -4.58% | HEK293 3.79% | HaCat [1] | KB-3-1 4.15% | NIH3T3 2.66% | HACAT [2]

C[C@@H]1O[C@@H](O[C@@H]2\C=C/C=C\C=C/C=C\C[C@H](C)OC(=O)/C=C\[C@H]3O[C@@H]3C[C@H](O)C[C@]3(O)C[C@@H](O)[C@@H](C(=O)O)[C@H](C2)O3)[C@H](O)[C@H](N)[C@@H]1O
inactive: CRL-7250 3.44% | HEK293 3.56% | HaCat [1] | KB-3-1 | NIH3T3 3.56% | HACAT [2]

CC1=C(C(=O)OC2OC(COC3OC(CO)C(O)C(O)C3O)C(O)C(O)C2O)C(C)(C)CCC1 (stereo not given)
inactive: CRL-7250 -6.15% | HEK293 1.47% | HaCat [1] | KB-3-1 | NIH3T3 0.403% | HACAT [2] inactive [at 17.4 µM]

C[C@@H]1O[C@@H](O[C@H]2[C@H](OC(=O)[C@]34CCC(C)(C)C[C@H]3C3=CCC5[C@@]6(C)CC[C@H](O[C@@H]7O[C@H](CO[C@@H]8OC[C@H](O)[C@H](O)[C@H]8O)[C@@H](O)[C@H](O)[C@H]7O)C(C)(C)C6CC[C@@]5(C)[C@]3(C)C[C@H]4O)OC[C@@H](O)[C@@H]2O)[C@H](O)[C@H](O[C@@H]2OC[C@](O)(CO)[C@H]2O)[C@H]1O[C@@H]1OC[C@H](O)[C@H](O[C@@H]2OC[C@@H](O)[C@H](O)[C@H]2O)[C@H]1O (stereo not given in full)
inactive: CRL-7250 | HEK293 -12.4% | HaCat [1] | KB-3-1 6% | NIH3T3 -2.23% | HACAT [2] inactive [at 9.27 µM]

N#Cc1cccc(-c2nc(-c3cccnc3)no2)c1
inactive: CRL-7250 -3.07% | HEK293 -8.6% | HaCat [1] | KB-3-1 | NIH3T3 | HACAT [2] inactive [at 17.4 µM]

CC1(C)CC[C@]2(C(=O)O)CC[C@]3(C)C(=CCC4[C@@]5(C)C[C@@H](O)[C@H](O)[C@@](C)(CO)C5[C@H](O)C[C@]43C)[C@@H]2C1 (stereo not given in full)
inactive: CRL-7250 | HEK293 -6.35% | HaCat [1] | KB-3-1 | NIH3T3 0.343% | HACAT [2] inactive [at 17.4 µM]

C[C@@H]1CC[C@]2(C(=O)O[C@@H]3O[C@H](CO[C@@H]4O[C@H](CO)[C@@H](O)[C@H](O)[C@H]4O)[C@@H](O)[C@H](O)[C@H]3O)CC[C@]3(C)C(=CCC4[C@@]5(C)CC[C@H](O)[C@](C)(C(=O)O)C5CC[C@]43C)[C@@H]2[C@]1(C)O (stereo not given in full)
inactive: CRL-7250 | HEK293 3.94% | HaCat [1] | KB-3-1 2.71% | NIH3T3 -11.7% | HACAT [2] inactive [at 9.27 µM]

CC1(C)CCC[C@]2(C)C1CC=C(CO)[C@H]2CC/C(=C/CO)CO (stereo not given in full)
inactive: CRL-7250 -11.4% | HEK293 -9.82% | HaCat [1] | KB-3-1 -0.734% | NIH3T3 1.71% | HACAT [2]

COc1c(C)c(OCC=C(C)C)cc2c1CNC2=O
inactive: CRL-7250 -2.67% | HEK293 -5.13% | HaCat [1] | KB-3-1 -3.05% | NIH3T3 -2.21% | HACAT [2]

O=C(/C=C/c1ccccc1)OC[C@H]1O[C@@H](OC(=O)c2cc(O)c(O)c(O)c2)[C@H](O)[C@@H](O)[C@@H]1O
inactive: CRL-7250 | HEK293 4.27% | HaCat [1] | KB-3-1 6.66% | NIH3T3 3.75% | HACAT [2] inactive [at 17.4 µM]

C=CC(C)(O)CC/C=C(\C)C(=O)O[C@@H]1[C@@H](O)[C@H](OC(C)(C=C)CC/C=C(\C)C(=O)O[C@@H]2O[C@H](CO)[C@@H](O)[C@H](O)[C@H]2O)O[C@H](CO)[C@H]1OC(=O)/C(C)=C/CCC(C)(O)C=C (stereo not given in full)
inactive: CRL-7250 1.38% | HEK293 -3.95% | HaCat [1] | KB-3-1 | NIH3T3 1.18% | HACAT [2] inactive [at 9.27 µM]

O=C(O[C@H]1[C@H](Oc2ccc(O)cc2CO)O[C@H](CO)[C@@H](O)[C@@H]1O)c1ccccc1
inactive: CRL-7250 -4.77% | HEK293 -1.69% | HaCat [1] | KB-3-1 | NIH3T3 2.07% | HACAT [2] inactive [at 17.4 µM]

CCc1nnc(NS(=O)(=O)c2ccc(NC(=S)NC(=O)/C=C/c3ccc(F)cc3)cc2)s1
inactive: CRL-7250 | HEK293 -0.631% | HaCat [1] | KB-3-1 | NIH3T3 | HACAT [2]

COC(=O)C(Cc1ccccc1)NC(=O)c1ccccc1 (stereo not given)
inactive: CRL-7250 -7.59% | HEK293 -8.19% | HaCat [1] | KB-3-1 6.61% | NIH3T3 -1.1% | HACAT [2]

CC1CCC2C(C)(C)[C@H](O)CC[C@]2(C)C12Cc1c(O)cc3c(c1O2)CN(C(CCC(=O)O)C(=O)O)C3=O (stereo not given in full)
inactive: CRL-7250 -1.74% | HEK293 0.0488% | HaCat [1] | KB-3-1 | NIH3T3 3.99% | HACAT [2] inactive [at 17.4 µM]

O=C(/C=C/c1ccc(O)c(O)c1)O[C@H]1[C@@H]2C=CO[C@@H](O[C@@H]3O[C@H](CO)[C@@H](O)[C@H](O)[C@H]3O)[C@@H]2[C@@]2(CO)O[C@@H]12
inactive: CRL-7250 -3.33% | HEK293 -6.64% | HaCat [1] | KB-3-1 | NIH3T3 -4.11% | HACAT [2] inactive [at 17.4 µM]

CC(=O)OC12CC(C)C(OC(=O)c3ccccc3)C1/C=C(/C)C(OC(=O)c1ccccc1)CC(=O)C(C)(C)/C=C/C(C)C2=O (stereo not given)
inactive: CRL-7250 -26.4% | HEK293 -14.7% | HaCat [1] | KB-3-1 | NIH3T3 1.94% | HACAT [2] inactive [at 17.4 µM]

CC1=CC2=C(C)C(=O)[C@](C)(O)[C@H](O)C2=CO1
inactive: CRL-7250 -8.59% | HEK293 3.6% | HaCat [1] | KB-3-1 6.84% | NIH3T3 -3.34% | HACAT [2]

CC1(C)C2CCC1(C)C(OC(=O)C(O)(CC(=O)O)CC(=O)O)C2 (stereo not given)
inactive: CRL-7250 | HEK293 -0.502% | HaCat [1] | KB-3-1 | NIH3T3 3.45% | HACAT [2]

O=C(NCCN1CCCC1)c1cc(-c2ccc(CN3CCOCC3)cc2)nc2ccc(F)cc12
inactive: CRL-7250 3.26% | HEK293 2.05% | HaCat [1] | KB-3-1 | NIH3T3 1.71% | HACAT [2] inactive [at 17.4 µM]

C/C(=C\CO)CC/C=C(\C)C(=O)O[C@@H]1O[C@H](CO)[C@@H](O)[C@H](O)[C@H]1O
inactive: CRL-7250 -4.11% | HEK293 1.04% | HaCat [1] | KB-3-1 | NIH3T3 1.84% | HACAT [2]

C[C@H]1CC(=O)C2=C(C1)C(O)C(O)[C@@]1(O)[C@H]2C(=O)c2cccc(O)c2[C@@H]1O (stereo not given in full)
inactive: CRL-7250 -10.1% | HEK293 3.36% | HaCat [1] | KB-3-1 | NIH3T3 3.59% | HACAT [2]

CC1=CCC(O)C2(C)CCC3C(C)C(=O)OC3C12 (stereo not given)
inactive: CRL-7250 -3.96% | HEK293 -18.2% | HaCat [1] | KB-3-1 -6.48% | NIH3T3 -0.383% | HACAT [2]

COc1ccc(-n2[nH]c3c(cnc4ccccc43)c2=O)cc1
inactive: CRL-7250 1.83% | HEK293 -1.19% | HaCat [1] | KB-3-1 | NIH3T3 3.94% | HACAT [2]

OCC1=C[C@@H](O)[C@@H]2C=CO[C@@H](O[C@@H]3O[C@H](CO)[C@@H](O)[C@H](O)[C@H]3O)[C@H]12
inactive: CRL-7250 -1.82% | HEK293 0.828% | HaCat [1] | KB-3-1 | NIH3T3 4.6% | HACAT [2]

COC(=O)C1C(c2ccc(O)cc2)C(C(=O)O)C1c1ccc(O)cc1 (stereo not given)
inactive: CRL-7250 -7.64% | HEK293 -2.14% | HaCat [1] | KB-3-1 7.92% | NIH3T3 -3.05% | HACAT [2]

CC(=O)O[C@H]1C[C@@H](O)C(C)(C)C2C[C@@H](OC(C)=O)[C@]3(C)C(CC[C@@]4(C)[C@H](c5ccoc5)OC(=O)[C@H]5O[C@]543)[C@]21C (stereo not given in full)
inactive: CRL-7250 -9.34% | HEK293 -3.17% | HaCat [1] | KB-3-1 | NIH3T3 1.84% | HACAT [2] inactive [at 17.4 µM]
